SMILES strings stand for the structures. About 6,800 (1.8%) of roughly 370,000 compounds were called active. The full list was thinned out, with actives kept by preference. Values without a mark were called inactive.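 Rule for the calls: active = activation above a cutoff set at the mean of all screened compounds plus 3 SD (cut at about 10% in these data); inactive = the rest.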

This experiment has as its system Nuclear hormone receptor DAF-12 (Heterodera glycines), GAL4 fusion. As to the kind of experiment: H. glycines DAF-12 receptor agonists, primary screen, cell-based, luminescence, HEK293, GAL4 fusion, UAS-luciferase (AID 687014).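 Note: 0% = DMSO wells and 100% = sodium butyrate wells.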 The settings on record: HEK293 GAL4-hgDAF12 UAS-luciferase reporter, agonist luminescence; at 6.8 µM; hits give high values; normalized to butyrate control.
Take `CN1OC[C@@H]2CN(C(=O)c3ccc(-c4ccccc4)cc3)[C@H](c3ccc(-c4cccc(F)c4)cc3)C[C@@H]21`: the activation was 2.92%.

As to `CC(C)N1CCCCC(NC(=O)c2ccc3ccccc3c2)C1=O` (stereo unspecified), the activation was -0.24%.

In the case of `CCCCNC(=O)C[C@H]1C(=O)N(Cc2ccc(OC)cc2)C2=CCCC[C@@]21C(=O)OCC`, the activation is -2.38%.

As to `CN1CCCc2nc(-c3ccccc3)ccc21`, the activation is 7.25%.

In the case of `Fc1cnc(N2CCOCC2)nc1NCc1ccccc1`, the activation is -0.76%.

As for `COc1ccc(-n2c(SCC(=O)Nc3ccccc3-c3ccccc3)nnc2-c2cccnc2)cc1`, the activation is 0.21%.

As to `COc1ccc(CSc2nnc(SCC(=O)Nc3ccccc3C(F)(F)F)s2)cc1`, the activation was -0.44%.

As to `COc1cc(OC)c(-n2cc(-c3ccc(Cl)cc3)[nH]c2=O)cc1Cl`, the activation is -2.27%.

Take `CCCOc1ccc(C(=O)NCCc2ccccc2)cc1`: the activation is 18.9% (active).

Consider `CC(C)CC(=O)N/C(N)=N/c1nc2ccccc2s1`, for which the activation is 9.05%.

As to `Cc1ccc(O)c(CCc2ccccc2)n1`, the activation is 1.33%.

Regarding `COc1ccc(NC(=O)C2CCC(CNC(=O)[C@@H]3Cc4ccccc4CN3)CC2)cc1` (stereo partly specified), the activation is -1.49%.

Regarding `CC(c1ccccn1)N(CCN(C)C)C(=S)Nc1ccccc1F` (stereo unspecified), the activation was 0.46%.

Take `CC(CCN1CCC(C(O)(c2ccccc2)c2ccccc2)CC1)Oc1ccc(Cl)cc1` (stereo unspecified): the activation was -0.38%.

As for `O=S1(=O)c2ccc(Br)cc2OC[C@@H](Cc2ccccc2)N1Cc1cn(Cc2ccco2)nn1`, the activation is -2.95%.

In the case of `Cc1cc(Br)ccc1NC(=S)NC1CCCC1`, the activation is 1.25%.

As to `CC(=O)Nc1ccc(OC[C@@H](O)CN2CCC(C(O)(c3ccccc3)c3ccccc3)CC2)cc1`, the activation was 2.46%.

Turning to `Cc1ccc(NC(=O)CN2CCC(C(N)=O)CC2)cc1[N+](=O)[O-]`, the activation is 0.92%.

On to `Cc1ccc(-c2noc(-c3ccccc3C(=O)NCC3CCCO3)n2)cc1` (stereo unspecified), for which the activation was 3.26%.

As for `C=CCN(C)CC#Cc1ccccc1`, the activation is -1.36%.

On to `O=C(C1CCN(S(=O)(=O)c2ccccc2)CC1)N1CCN(C2CCCCC2)CC1`, for which the activation is -4.1%.

As for `FC(F)(F)Oc1ccc(-c2cn3cccnc3n2)cc1`, the activation was 9.13%.

Turning to `O=C(Nc1nc2ccc(Cl)cc2s1)c1cc(-c2ccc(Cl)cc2)nc2ccccc12`, the activation was -1.16%.

Turning to `c1ccc(-c2ccc3c(c2)NC(C2Nc4cc(-c5ccccc5)ccc4O2)O3)cc1` (stereo unspecified), the activation is -0.29%.

Take `Cn1c(=NC(=O)C2CC2)sc2cc(F)cc(F)c21`: the activation was 14% (active).

For the compound `CN(C)C(=O)c1ccc(NC(=O)COC(=O)c2cc3c(s2)CCCCC3)cc1`, the activation was 2.42%.

Turning to `CC(=O)c1cc(C#N)c(N2CC(C)OC(C)C2)nc1C` (stereo unspecified), the activation was 0.39%.

On to `O=C(Nc1ccc(Cl)cn1)c1ccc2c(c1)OCCO2`, for which the activation is 18.1% (active).

For `Cc1ccc(-n2c(SCC(=O)Nc3ccc(S(=O)(=O)Nc4nccs4)cc3)nnc2-c2cccnc2)cc1`, the activation is -1%.

As for `COc1ccc(C(=O)COC(=O)CN2C(=O)C3CC=CCC3C2=O)c(OC)c1` (stereo unspecified), the activation is -0.12%.

Regarding `O=C(CCc1nnc(CCCCc2ccccc2)o1)NC(c1cccnc1)C(F)(F)F` (stereo unspecified), the activation is 1.64%.

For `COc1ccc(-c2csc3nc(-c4ccccc4F)oc(=O)c23)cc1OC`, the activation was -0.2%.

Turning to `COc1ccccc1Oc1ccc(N/C=C2/CCCC2=O)cc1`, the activation is 2.59%.

With `O=C(Nc1ccccc1)c1ccc2c(c1)OCCCO2`, the activation was 15.1% (active).

On to `COCC1CCCN(Cc2nc(-c3ccc4c(c3)OCO4)no2)C1` (stereo unspecified), for which the activation was 6.75%.

For `Nc1nc2cc(Cl)ccc2n1N`, the activation was 0.42%.

For the compound `COc1ccc(CSc2nnc(-c3cccc(C)c3)n2C)cc1`, the activation is -0.32%.

For the compound `Cc1ccnc(NC(=O)CNC(=O)c2ccccc2)c1`, the activation is 2.39%.

With `O=C(NCCS(=O)(=O)c1ccc(Br)cc1)c1ccccc1Cl`, the activation is 2.39%.

Consider `COC(=O)c1c(C(=O)OC)c(-c2cccc(C)c2)n2c1CS(=O)C2` (stereo unspecified), for which the activation is 2.79%.

With `Brc1ccc(-c2noc(-c3ccccc3)n2)o1`, the activation is 15.9% (active).

As for `Oc1ccc(/C=C/c2c(F)cccc2F)c2cccnc12`, the activation was -6.27%.

In the case of `Cc1cnc(C(=O)N2CCCC(C(=O)c3ccc(C(F)(F)F)cc3)C2)cn1` (stereo unspecified), the activation was 19.4% (active).

As to `O=c1oc2ccccc2cc1-c1cn(-c2ccccc2)c(=S)[nH]1`, the activation is -16.8%.

On to `Cc1ccc(-n2c(SCC(=O)Nc3ccc(S(=O)(=O)Nc4nccs4)cc3)nnc2-c2ccncc2)cc1`, for which the activation is -0.9%.

In the case of `COc1cccc(CNC(=O)CNS(=O)(=O)c2ccc3nc(C)sc3c2)c1OC`, the activation was -1.09%.

`Cc1ccccc1C(=O)N[C@H](C(=O)N1CCC[C@H]1C(=O)NCc1ccccc1)C(C)C`: the activation was -1.35%.

On to `COC(=O)c1ccc(COC(=O)C2CCN(S(=O)(=O)c3c(Cl)cccc3Cl)CC2)o1`, for which the activation was -1.37%.

With `CCCN1C(=O)c2[nH]nc(-c3ccccc3)c2C1c1ccccc1` (stereo unspecified), the activation was -0.37%.

On to `O=c1c2cc([N+](=O)[O-])ccc2nc2n1CCC2`, for which the activation is -2.97%.

As for `CC(C)C[C@@H](NC(=O)[C@H]1CCCN1C(=O)Cc1ccccc1)C(N)=O`, the activation was 1.33%.

For `CCOC(=O)C1=C(C)c2ccccc2OC1C(=O)OCC` (stereo unspecified), the activation is 12.1% (active).

With `COc1ccc(Nc2ccc3ccccc3c2)cc1`, the activation was 18.4% (active).

For `CCOC(=O)c1ccc2c(c1)nc(SCC(=O)NC(C)C)n2CC`, the activation is -0.22%.

`C/C(=N/NC(=O)c1ccn(C)n1)c1ccncc1`: the activation is 7.12%.

As to `CC(=O)N1CC2(C)CN(C(C)=O)CC(C)(C1)C2=O`, the activation was 1.11%.

`O=C(c1ccco1)N1CCN=C1SCc1cccc(Cl)c1`: the activation was -5.1%.

Consider `O=C(Nc1cccc(-n2cnnn2)c1)c1cccnc1`, for which the activation is 0.26%.

Regarding `FC(F)(F)c1cccc(Cn2ccc3ccc(-c4ccc5ccn(Cc6ccccc6)c5c4)cc32)c1`, the activation is -0.72%.

For `COC(=O)[C@]12C[C@H](CC(=O)NCc3ccc(OC)c(OC)c3)C(=O)N(Cc3ccccc3)C1=C[C@H](C(C)C)O[C@@H]2C1CC1`, the activation is -0.64%.

Turning to `CCOC(=O)C1=C(C)NC2=C(C(=O)CC(C)(C)C2)C1c1ccc2c(c1)OCO2` (stereo unspecified), the activation is -2.39%.

As to `CSc1ccc(/C=N/NC(=O)c2cccc(Cl)c2)cc1`, the activation is 15.8% (active).

As for `C/C(=N\Nc1ccc(Cl)nn1)c1ccccc1O`, the activation is 1.05%.

`Cc1ccnc(NC(=O)CCNS(=O)(=O)c2ccc(C)c(C)c2)c1`: the activation was 17.1% (active).

As for `CC1=C(N2CCN(c3ncccn3)CC2)CCC1=O`, the activation was 1.9%.

As to `CCC(=O)NC(=Nc1nc2ccccc2s1)NC(=O)CC`, the activation was 12.5% (active).

Consider `Nc1[nH]c(C(=O)c2ccc(Br)cc2)c(-c2ccc3c(c2)OCO3)c1C(=O)NCCc1c[nH]c2ccccc12`, for which the activation is 1.89%.

`O=C(NCCOc1ccccc1)c1ccccc1`: the activation is 14.6% (active).

`COc1cccc(/C=C/C(=O)Nc2ccc3c(c2)OCCO3)c1`: the activation was 16.9% (active).

In the case of `Nc1[nH]c(C(=O)c2ccccc2)c(-c2ccc(Cl)cc2Cl)c1C(=O)c1ccccc1`, the activation is 0.29%.

For the compound `O=C(Nc1cc(-c2nc3ncccc3o2)ccc1Cl)c1ccco1`, the activation was 2.36%.

Turning to `Brc1ccc(C2CC(c3ccccc3)=Nc3ccccc3N2)cc1` (stereo unspecified), the activation was 17.3% (active).

As for `Cc1cc(C)cc(N(CC(=O)NC2CCCC2)C(=O)CCC(=O)Nc2cc(C)on2)c1`, the activation was -1.1%.

Turning to `CSc1nc2nc3c(c(=O)n2[nH]1)CCC3`, the activation was -0.35%.

Take `O=S(=O)(c1ccc2c(c1)OCCCO2)N1CCN(S(=O)(=O)c2c(F)cccc2F)CC1`: the activation was 3.46%.

Regarding `COc1ccc(CNC(=O)COC(=O)c2c(C)nn(-c3ccccc3)c2C)cc1OC`, the activation is -3.17%.

Take `O=[N+]([O-])c1ccc2c(c1)Nc1nc3ccccc3nc1N2`: the activation is 27.2% (active).

As to `O=C(Nc1cc(Cl)cc(Cl)c1)OCCN1CCCC12CCC(c1ccccc1)CC2` (stereo unspecified), the activation is -0.4%.

On to `NN=C(NN=Cc1ccccc1)c1ccccc1`, for which the activation was 10.3%.

On to `CCOC(=O)CC(NC(=O)C1c2ccccc2Oc2ccccc21)c1ccc(C)cc1` (stereo unspecified), for which the activation was -2.51%.

`O=C(NC(=O)c1ccccc1)Nc1ccccc1O`: the activation was 13.8% (active).

`CCOC(=O)c1nnn(CC(=O)Nc2cccc(F)c2)c1C(=O)OCC`: the activation is -0.57%.

As for `COc1ccc(C2=Nc3cc(C)ccc3OC2)cc1`, the activation was 15.9% (active).

On to `COc1ccc(NC(=O)CC2COc3ccccc3O2)c(OC)c1` (stereo unspecified), for which the activation is 1.72%.

Take `COc1ccc(Cn2cc(COC(=O)N(C)Cc3ccccc3)nn2)cc1`: the activation was 2.67%.

For `O=C(NCCc1ccc(C(F)(F)F)cc1)c1ccc2c(c1)OCO2`, the activation is 0.07%.

`O=C(CCOc1ccccc1)NCc1ccccc1`: the activation is 0.5%.

Turning to `O/N=C(\c1ccc2c(c1)OCCO2)C1CCCCC1`, the activation is -1.1%.

For the compound `O=C(CSC1CC(=O)N(CCc2ccccc2)C1=O)Nc1ccc(Cl)cc1` (stereo unspecified), the activation is 3.22%.

As for `Brc1ccc2nc(N3CCCC3)sc2c1`, the activation was 14.3% (active).

On to `CC(=O)O[C@@]1(C(C)=O)CCC2[C@H]3C=C(C)C4=CC(=O)CC[C@@]4(C)C3CC[C@]21C` (stereo partly specified), for which the activation is -4.47%.
